In PubChem BioAssay (NCATS):
Records with an inconclusive call do not appear. Activity calls are given as the source filed them. Unless noted, the call rests on the fitted dose curve; in most records, active means well fitted curve in the direction sought with a large enough effect; inconclusive means small, poorly fitted or top-dose-only effect, or another doubt; inactive means no such curve, though single readings can be large; an effect the other way counts as inactive or inconclusive.

What was measured:
[1] = NFAT Signaling Pathway (AID 444; active means well fitted curve in either direction with a large enough effect, not every such curve was filed as active;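 further: carbachol stimulus at about its EC50 of 1 µM final; on the % scale 0 is the no-effect control and ±100 the full control effect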); conditions: Jurkat NFAT-bla M1, carbachol, beta-lactamase ratio, 5 h; at 7.69 µM (top of the series) unless noted
How it was run: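 Jurkat cells with NFAT-driven β-lactamase reporter and co-expressed M1 receptor, stimulated with carbachol (final 1 uM, ~EC50), compound titration, 5 h at 37 °C. CCF4 loaded 1 h at RT; 460/530 nm ratio gave %activity and AC50.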

[2] = target: Glucocorticoid receptor (Homo sapiens) (UniProt P04150); test: GR-GFP Redistribution (AID 450;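 active means compounds whose dose series gives a full or clear partial fitted curve of increased nuclear translocation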; further: potency means the concentration at half of the fitted maximal effect); conditions: U2OS GR-GFP nuclear translocation, laser cytometry, 2 h
Sequence of Glucocorticoid receptor (Homo sapiens) (P04150 whole entry, looked up): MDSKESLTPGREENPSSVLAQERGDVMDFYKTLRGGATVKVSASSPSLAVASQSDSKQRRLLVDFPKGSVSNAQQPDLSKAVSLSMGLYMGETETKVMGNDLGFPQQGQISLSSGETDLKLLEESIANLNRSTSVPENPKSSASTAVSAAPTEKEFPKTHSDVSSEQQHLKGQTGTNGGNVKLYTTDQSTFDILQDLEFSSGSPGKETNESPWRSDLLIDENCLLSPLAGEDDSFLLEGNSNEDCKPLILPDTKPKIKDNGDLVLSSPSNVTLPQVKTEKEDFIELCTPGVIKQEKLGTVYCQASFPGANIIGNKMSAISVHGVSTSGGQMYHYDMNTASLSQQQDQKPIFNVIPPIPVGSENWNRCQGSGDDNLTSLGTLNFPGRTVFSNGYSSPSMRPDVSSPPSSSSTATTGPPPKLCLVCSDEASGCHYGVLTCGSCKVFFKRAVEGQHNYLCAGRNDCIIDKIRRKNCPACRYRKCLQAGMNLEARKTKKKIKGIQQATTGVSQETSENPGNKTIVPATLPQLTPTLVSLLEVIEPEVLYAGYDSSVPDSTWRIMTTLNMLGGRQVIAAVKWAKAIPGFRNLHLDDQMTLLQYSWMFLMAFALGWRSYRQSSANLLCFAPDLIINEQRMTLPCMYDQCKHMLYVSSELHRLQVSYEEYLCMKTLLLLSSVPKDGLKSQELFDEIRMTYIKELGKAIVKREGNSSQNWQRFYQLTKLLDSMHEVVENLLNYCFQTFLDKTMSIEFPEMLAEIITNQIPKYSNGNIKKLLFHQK

[3] = target: Mitogen-activated protein kinase 10 (Mus musculus) (UniProt Q61831); test: JNK3 AlphaScreen Assay (AID 530; active means well fitted curve in either direction with a large enough effect, not every such curve was filed as active;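 further: kinase came from lysate of stimulated human HepG2 cells; signal reports phosphorylation of biotinylated GST-cJun 1-79 at Ser73 with 10 µM ATP; on the % scale 0 is the no-effect control and ±100 the full control effect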)
How it was run: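 Pre-activated (IL-1β/TNFα) JNK3 in HepG2 lysates phosphorylates biotin-GST-cJun(1-79), 10 uM ATP; anti-phospho-cJun(Ser73) AlphaScreen read at room temperature, pH 7.6 Tris buffer. Compounds pre-incubated 15 min as titrations.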

[4] = target: Ubiquitin carboxyl-terminal hydrolase 1 (Homo sapiens) (UniProt O94782); test: Inhibitors of USP1/UAF1: Pilot qHTS (AID 504865); further: nearly all actives have a fitted effect of over 35% in size; further: potency means the concentration at half of the fitted maximal effect
Sequence of Ubiquitin carboxyl-terminal hydrolase 1 (Homo sapiens) (O94782 whole entry, looked up): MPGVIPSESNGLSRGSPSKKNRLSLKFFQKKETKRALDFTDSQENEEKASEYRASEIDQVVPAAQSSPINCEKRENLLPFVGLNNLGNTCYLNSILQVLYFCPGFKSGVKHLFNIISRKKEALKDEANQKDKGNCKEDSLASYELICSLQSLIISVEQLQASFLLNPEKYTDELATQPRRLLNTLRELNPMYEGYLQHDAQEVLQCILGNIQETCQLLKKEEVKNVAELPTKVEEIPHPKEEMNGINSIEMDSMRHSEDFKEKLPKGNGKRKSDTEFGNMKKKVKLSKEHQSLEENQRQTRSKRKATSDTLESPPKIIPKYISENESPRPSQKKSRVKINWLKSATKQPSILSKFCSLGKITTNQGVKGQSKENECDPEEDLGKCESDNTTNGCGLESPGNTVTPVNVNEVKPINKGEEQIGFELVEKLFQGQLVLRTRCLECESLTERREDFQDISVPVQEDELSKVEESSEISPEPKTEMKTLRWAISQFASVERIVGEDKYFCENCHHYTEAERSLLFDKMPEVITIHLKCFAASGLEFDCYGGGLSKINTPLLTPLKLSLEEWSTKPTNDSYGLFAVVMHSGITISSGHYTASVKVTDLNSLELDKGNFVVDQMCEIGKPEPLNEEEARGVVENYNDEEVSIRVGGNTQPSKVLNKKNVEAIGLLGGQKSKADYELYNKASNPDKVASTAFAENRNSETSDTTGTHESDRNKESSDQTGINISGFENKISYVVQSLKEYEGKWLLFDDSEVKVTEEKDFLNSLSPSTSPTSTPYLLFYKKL
How it was run: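 USP1/UAF1 complex (1nM) preincubated with compound 15 min at room temperature, then Ub-Rho substrate (150nM final) added. Fluorescence read kinetically at 480/540 nm, 6 reads every 60 seconds. Buffer: 50mM HEPES pH 7.8, 0.5mM EDTA, 0.1 mg/ml BSA, 1mM TCEP, 0.01% Tween-20.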

[5] = Viability counterscreen for antagonist of constitutive androstane receptor (CAR) against the NCATS DSHEA and TCM libraries (AID 1794837);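 further: compound exposure lasted 24 h before viability reading; 0% is about no effect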
How it was run: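 HepG2-CYP2B6-hCAR cells (2,500/well) were allowed to attach for 5 h, then exposed to compounds with 48 uM CITCO for 24 h at 37C. Viability was read by CellTiter-Fluor fluorescence after 1 h.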

[6] = Viability counterscreen for agonist of constitutive androstane receptor (CAR) against the NCATS DSHEA and TCM libraries (AID 1794838); further: 0% is about no effect
How it was run: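 HepG2-CYP2B6-hCAR cells (2,500/well) attached 5 h, then got compounds plus 0.75 uM PK11195 final. After 24 h at 37C, viability read by CellTiter-Fluor fluorescence (Ex/Em 405/540 nm).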

[7] = target: Nuclear receptor subfamily 1 group I member 3 (Homo sapiens) (UniProt Q14994); test: Primary qHTS for agonist of constitutive androstane receptor (CAR) against the NCATS DSHEA and TCM libraries (AID 1794839);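 further: HepG2 cells expressing human CAR with a CYP2B6 reporter plus PK11195 antagonist; 0% is about no effect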
Sequence of Nuclear receptor subfamily 1 group I member 3 (Homo sapiens) (Q14994 whole entry, looked up): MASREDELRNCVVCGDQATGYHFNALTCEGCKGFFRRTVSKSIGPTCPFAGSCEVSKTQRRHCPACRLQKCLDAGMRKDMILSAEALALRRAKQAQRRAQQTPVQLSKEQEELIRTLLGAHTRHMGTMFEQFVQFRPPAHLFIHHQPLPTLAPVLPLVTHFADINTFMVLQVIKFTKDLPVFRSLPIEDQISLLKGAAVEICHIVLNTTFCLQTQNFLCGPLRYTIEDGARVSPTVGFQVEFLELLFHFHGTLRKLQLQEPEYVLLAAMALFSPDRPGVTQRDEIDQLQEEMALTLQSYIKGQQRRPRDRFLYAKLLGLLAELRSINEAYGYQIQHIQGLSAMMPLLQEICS
How it was run: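 HepG2-CYP2B6-hCAR cells (2,500/well) were attached for 5 h, then treated for 24 h at 37 °C with compounds plus 0.75 µM PK11195. Luciferase luminescence (ONE-Glo) was read, with CellTiter-Fluor viability (Ex/Em 405/540 nm).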

[8] = HepG2 viability counterscreen (readout 2: ATP content) against the NCATS DSHEA and TCM libraries (AID 1794840);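 further: HepG2 cells exposed to substances for about 24 h; 0% is about no effect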
How it was run: (§1)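 HepG2 cells (1,000 cells/well) attached ~4 h, then treated ~24 h at 37C with substances. Protease activity read by GF-AFC (25 uM final, 30 min, Ex/Em 380/510 nm); ATP content then by CellTiter-Glo luminescence.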

[9] = HepG2 viability counterscreen (readout 1: protease activity) against the NCATS DSHEA and TCM libraries (AID 1794841);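 further: cells exposed to compounds for about 24 h before the protease read; 0% is about no effect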
How it was run: as §1

[10] = target: Cytochrome P450 3A4 (Homo sapiens) (UniProt P08684); test: qHTS for inhibitors of CYP3A4 against the NCATS DSHEA and TCM libraries (AID 1919971);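 further: on the % scale 0 is the no-effect control and ±100 the full control effect; inhibition lowers luminescence from luciferin made by CYP3A4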
Sequence of Cytochrome P450 3A4 (Homo sapiens) (P08684 whole entry, looked up): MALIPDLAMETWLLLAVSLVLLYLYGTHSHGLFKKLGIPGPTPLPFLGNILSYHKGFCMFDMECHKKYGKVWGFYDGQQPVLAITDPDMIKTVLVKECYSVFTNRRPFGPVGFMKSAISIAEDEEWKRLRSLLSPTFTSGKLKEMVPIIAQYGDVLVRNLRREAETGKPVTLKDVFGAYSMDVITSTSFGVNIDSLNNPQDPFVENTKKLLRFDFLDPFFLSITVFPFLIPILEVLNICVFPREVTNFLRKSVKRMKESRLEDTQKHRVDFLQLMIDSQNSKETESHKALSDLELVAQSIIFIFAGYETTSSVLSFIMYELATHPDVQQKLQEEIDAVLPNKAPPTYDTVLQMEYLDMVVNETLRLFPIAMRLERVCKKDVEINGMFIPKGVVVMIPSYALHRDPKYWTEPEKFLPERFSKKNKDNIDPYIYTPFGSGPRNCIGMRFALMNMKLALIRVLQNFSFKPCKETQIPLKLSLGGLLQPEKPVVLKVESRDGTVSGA
How it was run: (§2)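 Luminescent P450-Glo format: compounds preincubated 15 min with enzyme and luciferin substrate, reaction run 30-45 min after NADPH regeneration solution. Intraplate controls: ketoconazole for CYP3A4 and CYP2C19, sulfaphenazole for CYP2C9.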

[11] = target: Cytochrome P450 2D6 (Homo sapiens) (UniProt P10635); test: qHTS for inhibitors of CYP2D6 against the NCATS DSHEA and TCM libraries (AID 1919972); further: on the % scale 0 is the no-effect control and ±100 the full control effect
Sequence of Cytochrome P450 2D6 (Homo sapiens) (P10635 whole entry, looked up): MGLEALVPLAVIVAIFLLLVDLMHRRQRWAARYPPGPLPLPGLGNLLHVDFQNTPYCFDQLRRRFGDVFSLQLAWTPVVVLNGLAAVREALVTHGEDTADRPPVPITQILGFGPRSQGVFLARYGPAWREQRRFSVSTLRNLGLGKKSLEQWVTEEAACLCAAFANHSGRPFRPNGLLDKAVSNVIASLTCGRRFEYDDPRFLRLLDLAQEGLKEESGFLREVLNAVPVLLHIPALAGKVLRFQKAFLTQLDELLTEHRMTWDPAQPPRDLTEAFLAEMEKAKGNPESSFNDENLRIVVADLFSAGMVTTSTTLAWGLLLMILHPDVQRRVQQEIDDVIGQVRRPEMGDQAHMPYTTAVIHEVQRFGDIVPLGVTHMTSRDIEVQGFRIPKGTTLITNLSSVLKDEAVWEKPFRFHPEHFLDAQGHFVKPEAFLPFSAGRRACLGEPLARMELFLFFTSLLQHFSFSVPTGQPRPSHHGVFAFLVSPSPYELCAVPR
How it was run: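 Luminescent P450-Glo read-out of CYP2D6 turnover of a luciferin substrate after NADPH-driven reaction of 30-45 min at room temperature. Compounds were first preincubated 15 min with enzyme at titrated concentrations; quinidine was the intraplate control.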

[12] = target: Cytochrome P450 2C9 (Homo sapiens) (UniProt P11712); test: qHTS for inhibitors of CYP2C9 against the NCATS DSHEA and TCM libraries (AID 1919973);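 further: luminogenic pro-luciferin CYP2C9 substrate turned into luciferin with NADPH regeneration; on the % scale 0 is the no-effect control and ±100 the full control effect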
Sequence of Cytochrome P450 2C9 (Homo sapiens) (P11712 whole entry, looked up): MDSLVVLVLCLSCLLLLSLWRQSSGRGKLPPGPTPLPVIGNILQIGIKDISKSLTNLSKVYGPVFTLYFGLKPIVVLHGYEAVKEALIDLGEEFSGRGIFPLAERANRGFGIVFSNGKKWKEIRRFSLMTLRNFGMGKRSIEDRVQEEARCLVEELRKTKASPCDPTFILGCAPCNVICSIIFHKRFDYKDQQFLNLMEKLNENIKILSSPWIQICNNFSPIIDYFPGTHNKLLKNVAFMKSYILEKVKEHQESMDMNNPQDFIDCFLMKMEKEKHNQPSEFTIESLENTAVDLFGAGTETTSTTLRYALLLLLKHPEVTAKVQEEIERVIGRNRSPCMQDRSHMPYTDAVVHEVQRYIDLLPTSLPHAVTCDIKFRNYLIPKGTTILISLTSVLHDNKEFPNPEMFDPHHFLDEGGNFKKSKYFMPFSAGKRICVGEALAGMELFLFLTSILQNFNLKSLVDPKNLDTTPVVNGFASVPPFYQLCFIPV
How it was run: as §2

[13] = target: Cytochrome P450 2C19 (Homo sapiens) (UniProt P33261); test: qHTS for inhibitors of CYP2C19 against the NCATS DSHEA and TCM libraries (AID 1919974)
Sequence of Cytochrome P450 2C19 (Homo sapiens) (P33261 whole entry, looked up): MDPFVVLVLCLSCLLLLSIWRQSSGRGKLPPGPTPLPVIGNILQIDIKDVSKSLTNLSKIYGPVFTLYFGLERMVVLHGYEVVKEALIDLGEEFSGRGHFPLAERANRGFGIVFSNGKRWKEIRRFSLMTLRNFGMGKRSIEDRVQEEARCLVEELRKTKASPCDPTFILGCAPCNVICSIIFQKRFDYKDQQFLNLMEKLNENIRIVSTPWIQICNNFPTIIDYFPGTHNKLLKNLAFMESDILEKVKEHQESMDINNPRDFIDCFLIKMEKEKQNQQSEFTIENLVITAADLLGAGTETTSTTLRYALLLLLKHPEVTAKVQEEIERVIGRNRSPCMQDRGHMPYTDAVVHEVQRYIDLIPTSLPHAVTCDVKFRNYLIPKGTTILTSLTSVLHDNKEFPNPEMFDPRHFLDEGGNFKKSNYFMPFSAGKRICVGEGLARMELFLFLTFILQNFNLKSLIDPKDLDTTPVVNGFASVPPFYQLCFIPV
How it was run: as §2

[14] = KB-3-1 P-gp reporter qHTS against the NCATS DSHEA and TCM libraries (AID 1919975); further: 0% is about no effect
How it was run: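 Parental KB-3-1 human cervical adenocarcinoma cells (500 cells/well, DMEM + 10% FBS) were treated with substances for ~72 h at 37C; viability was read by CellTiter-Glo luminescence.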

[15] = target: Cytochrome P450 1A2 (Homo sapiens) (UniProt P05177); test: qHTS for inhibitors of CYPIA2 against the NCATS DSHEA and TCM libraries (AID 1919976)
Sequence of Cytochrome P450 1A2 (Homo sapiens) (P05177 whole entry, looked up): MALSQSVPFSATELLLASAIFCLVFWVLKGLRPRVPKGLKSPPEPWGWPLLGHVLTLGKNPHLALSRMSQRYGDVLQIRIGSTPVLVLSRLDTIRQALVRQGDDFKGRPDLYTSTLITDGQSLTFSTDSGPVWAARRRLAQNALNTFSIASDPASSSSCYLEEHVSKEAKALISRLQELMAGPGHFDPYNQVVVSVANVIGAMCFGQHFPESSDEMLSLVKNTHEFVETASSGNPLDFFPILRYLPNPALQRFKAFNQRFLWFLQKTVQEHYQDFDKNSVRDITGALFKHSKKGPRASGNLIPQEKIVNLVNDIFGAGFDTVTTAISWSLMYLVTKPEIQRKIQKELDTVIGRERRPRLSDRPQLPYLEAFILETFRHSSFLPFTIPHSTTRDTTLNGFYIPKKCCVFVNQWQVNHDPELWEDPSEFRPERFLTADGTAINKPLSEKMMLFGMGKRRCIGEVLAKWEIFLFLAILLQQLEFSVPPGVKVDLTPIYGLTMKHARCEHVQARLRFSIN
How it was run: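 Human CYP1A2 with pro-luciferin substrate (typically 100 mM KPO4), 15 min preincubation with compound, then 1x NADPH regeneration for 30-45 min at room temperature in the dark. Luciferin quantified by luciferase luminescence; furafylline intraplate control.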

[16] = qHTS Counterscreen for compound interference against the NCATS DSHEA and TCM libraries (AID 1919978); conditions: firefly luciferase detection reagent interference, luminescence; further: % of control where 0% means no effect
How it was run: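 D-luciferin (1 uM final) or 100 mM potassium phosphate buffer alone was preincubated 15 min at RT with compounds (19.5 nM to 39.8 uM final). Luciferin detection reagent was then added and luminescence read after 30 min at RT.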

[17] = Dual reporter qHTS for agonist of Pregnane X Receptor (hPXR) against the NCATS DSHEA and TCM libraries: Fluorescence readout (AID 1920058); further: 0% is about no effect
How it was run: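 hPXR-Luc HepG2 cells, 2000/well in charcoal-stripped serum, attached 5 h, dosed for ~24 h at 37 °C. Fluorescence read is CellTiter-Fluor viability (Ex/Em 405/540 nm); rifampicin positive, tetraoctyl ammonium bromide (92 µM) cytotoxicity controls.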

[18] = target: Nuclear receptor subfamily 1 group I member 2 (Homo sapiens) (UniProt O75469); test: Dual reporter qHTS for agonist of Pregnane X Receptor (hPXR) against the NCATS DSHEA and TCM libraries: Luminescence readout (AID 1920059); further: 0% is about no effect
Sequence of Nuclear receptor subfamily 1 group I member 2 (Homo sapiens) (O75469 whole entry, looked up): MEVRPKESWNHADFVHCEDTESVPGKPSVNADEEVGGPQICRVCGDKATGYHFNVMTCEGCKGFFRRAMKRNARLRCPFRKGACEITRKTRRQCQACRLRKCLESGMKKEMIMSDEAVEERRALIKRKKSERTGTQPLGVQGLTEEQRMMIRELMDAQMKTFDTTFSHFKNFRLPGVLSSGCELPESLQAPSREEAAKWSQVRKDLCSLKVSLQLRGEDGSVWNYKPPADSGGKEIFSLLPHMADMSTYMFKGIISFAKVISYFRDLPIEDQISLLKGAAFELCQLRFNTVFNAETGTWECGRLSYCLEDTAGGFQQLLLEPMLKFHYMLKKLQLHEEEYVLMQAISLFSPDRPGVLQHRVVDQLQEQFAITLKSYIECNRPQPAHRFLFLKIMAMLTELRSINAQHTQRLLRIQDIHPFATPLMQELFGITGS
How it was run: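 hPXR-Luc HepG2 cells, 2000/well in 5% charcoal-stripped FBS medium, attached 5 h, then exposed 24 h at 37C to compounds. Viability by CellTiter-Fluor, then luciferase luminescence with ONE-Glo.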

[19] = target: Nuclear receptor subfamily 1 group I member 2 (Homo sapiens) (UniProt O75469); test: Dual reporter qHTS for antagonist of Pregnane X Receptor (hPXR) against the NCATS DSHEA and TCM libraries: Luminescence Readout (AID 1920060);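 further: HepG2 cells carrying hPXR luciferase reporter stimulated with rifampicin at 2 µM; 0% is about no effect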
How it was run: (§3)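 HepG2 hPXR-Luc, 2000 cells/well, charcoal-stripped FBS medium; 5 h attach; RIF 2 uM final; 24 h 37C/5% CO2; CellTiter-Fluor 1 h, fluor 405/540; ONE-Glo 30 min RT, lum.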

[20] = Dual reporter qHTS for antagonist of Pregnane X Receptor (hPXR) against the NCATS DSHEA and TCM libraries: Fluorescence Readout (AID 1920061); further: 0% is about no effect
How it was run: as §3

Cc1cccc(CNc2ncncc2-c2ccccc2C)c1
inactive: activity change, negative = inhibition [1] -10.9% | Potency [2] > 46 µM | Potency [3] | Potency [4]

CN(Cc1ccco1)c1nc(-c2ccccc2C(F)(F)F)nc2ccccc12
inactive: Potency [2] > 46 µM | Potency [3]
active: Potency [4] 28.2 µM

COc1ccc2[nH]cc(CCNc3ncncc3-c3ccoc3)c2c1
inactive: activity change, negative = inhibition [1] -12% | Potency [2] > 46 µM | Potency [3] | Potency [4]

COCCn1c(=O)c(-c2cccc(C#N)c2)nc2cnc(OCc3ccccc3)nc21
inactive: activity change, negative = inhibition [1] -5.35% | Potency [2] > 9.22 µM | Potency [3] | Potency [4]

c1ccc2c(NCCN3CCOCC3)nc(-c3ccc4c(c3)OCO4)nc2c1
inactive: activity change, negative = inhibition [1] 12.2% | Potency [2] > 46 µM | Potency [3] | Potency [4]

Cn1cc(-c2nc3cnc(N4CCNCC4)nc3n(CCc3ccccc3)c2=O)c2ccccc21
active: activity change, negative = inhibition [1] 91.4% [activator]
inactive: Potency [2] > 9.22 µM

CC(C)(O)[C@@H]1CC[C@](C)([C@@H]2[C@H](O)C[C@]3(C)C4C[C@@H](O[C@H]5O[C@@H](CO)[C@H](O)[C@@H](O)[C@@H]5O)C5C(C)(C)[C@H](O[C@H]6OC[C@H](O)[C@@H](O)[C@@H]6O)CC[C@]56CC46CC[C@@]23C)O1 (stereo not given in full)
inactive: outcome [5] | outcome [6] | Potency [7] | outcome [8] | outcome [9] | Potency [10] | Potency [11] | Potency [12] | Potency [13] | outcome [14] | Potency [15] | max response [16] 1.31% | outcome [17] | Potency [18] | outcome [19] | outcome [20]

CC(C)c1ccc(C=O)cc1
inactive: outcome [5] | outcome [6] | Potency [7] | outcome [8] | outcome [9] | Potency [10] | Potency [11] | Potency [12] | Potency [13] | outcome [14] | max response [16] -3.36% | outcome [17] | Potency [18] | outcome [19] | outcome [20]

Clc1ccccc1-c1ccc2ncnc(NCCN3CCOCC3)c2c1
inactive: activity change, negative = inhibition [1] 13.8% | Potency [2] > 46 µM | Potency [3] | Potency [4]

CCCCCCCCCCCCCCCCCCCCCC(=O)O
inactive: outcome [5] | outcome [6] | Potency [7] | outcome [8] | outcome [9] | Potency [11] | Potency [12] | Potency [13] | outcome [14] | Potency [15] | max response [16] 3.78% | outcome [17] | Potency [18] | outcome [19] | outcome [20]

CC(=O)O[C@H]1[C@H](O[C@H]2CC[C@]34C[C@]35CC[C@]3(C)[C@@H]([C@@]6(C)CC[C@@H](C(C)(C)O)O6)[C@@H](O)C[C@@]3(C)[C@@H]5C[C@H](O[C@@H]3O[C@H](CO)[C@@H](O)[C@H](O)[C@H]3O)[C@H]4C2(C)C)OC[C@@H](O)[C@@H]1O
inactive: outcome [5] | outcome [6] | Potency [7] | outcome [8] | outcome [9] | Potency [10] | Potency [11] | Potency [12] | Potency [13] | outcome [14] | Potency [15] | max response [16] -3.47% | outcome [17] | Potency [18] | outcome [19] | outcome [20]

CC12CC3(O)OC(O1)C1(COC(=O)c4ccc(O)cc4)C3CC21OC1OC(CO)C(O)C(O)C1O (stereo not given)
inactive: outcome [5] | outcome [6] | Potency [7] | outcome [8] | outcome [9] | Potency [10] | Potency [11] | Potency [12] | Potency [13] | outcome [14] | max response [16] 4.47% | outcome [17] | Potency [18] | outcome [19] | outcome [20]

CCCCCC/C=C\CCCCCCCC(=O)O
inactive: outcome [5] | outcome [6] | Potency [7] | outcome [8] | outcome [9] | Potency [11] | Potency [13] | outcome [14] | max response [16] 0.217% | outcome [17] | Potency [18] | outcome [19] | outcome [20]

CC(=O)OC1CC2CCC1(C)C2(C)C (stereo not given)
inactive: Potency [4] | outcome [5] | outcome [6] | Potency [7] | outcome [8] | outcome [9] | Potency [11] | Potency [12] | Potency [13] | outcome [14] | max response [16] 3.9% | outcome [17] | Potency [18] | outcome [19] | outcome [20]

CC1=CCC(O)(C(C)C)CC1 (stereo not given)
inactive: outcome [5] | outcome [6] | Potency [7] | outcome [8] | outcome [9] | Potency [10] | Potency [11] | Potency [12] | Potency [13] | outcome [14] | max response [16] 1.58% | outcome [17] | Potency [18] | outcome [19] | outcome [20]

CC1(C)C2CCC1(C)C(O)C2 (stereo not given)
inactive: outcome [5] | outcome [6] | Potency [7] | outcome [8] | outcome [9] | Potency [10] | Potency [11] | Potency [12] | Potency [13] | outcome [14] | max response [16] 1.58% | outcome [17] | Potency [18] | outcome [19] | outcome [20]
